This note sets out measurements from PubChem BioAssay (NCATS).

One assay concerns CRL-7250. As to the kind of experiment: Cytotoxic Profiling of Annotated Libraries Using Quantitative High-Throughput Screening (AID 1296008). For max response: % is set by controls: 0 for no effect and ±100 for the full control effect. Note: potency is the fitted concentration of half-maximal effect. The note with it: Five cell lines viability, CellTiter-Glo ATP luminescence, 48-72 h; max response: stronger effect = lower value. The essentials:
(§1)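 Cytotoxicity was measured as CellTiter-Glo ATP luminescence, read after 10 min at room temperature. Compound treatment of the cells lasted 48 or 72 hr at 37 degrees Celsius in a qHTS format.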
Background: ATP-based viability assays read luminescence as a measure of living cells.

Another assay has as its system HEK293. The description is as above. The note with it: Five cell lines viability, CellTiter-Glo ATP luminescence, 48-72 h; max response: stronger effect = lower value. The essentials: as §1
In assay [1] the test system is HaCat. The assay is described as above. The note with it: Five cell lines viability, CellTiter-Glo ATP luminescence, 48-72 h; max response: stronger effect = lower value. The essentials:
as §1

Another assay concerns KB-3-1. The description is as above. The note with it: Five cell lines viability, CellTiter-Glo ATP luminescence, 48-72 h; max response: stronger effect = lower value. The essentials:
as §1

The test system of the next assay is NIH3T3. The description is as above. The note with it: Five cell lines viability, CellTiter-Glo ATP luminescence, 48-72 h; max response: stronger effect = lower value. The essentials: as §1
For assay [2], the system named is HACAT. As to the kind of experiment: qHTS assay to identify novel small-molecules to repurpose for Merkel cell carcinoma treatment (AID 1296009). To be noted: MCC and control cell lines, CellTiter-Glo viability, 72 h; at 44.8 µM (top of the series) unless noted. The essentials: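 After compound transfer in DMSO, plates were kept 72 hr at 37 degree celsius. Luminescent ATP signal from CellTiter-Glo served as viability measure, normalized against DMSO and no-cell controls.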

The next assay has as its system TAB113. As to the kind of experiment: qHTS profiling for inhibitors of Plasmodium falciparum proliferation (AID 504749). Note: potency is the fitted concentration of half-maximal effect. The note with it: P. falciparum in erythrocytes, SYBR Green DNA, 72 h; series mostly up to 28.7 µM. The essentials:
(§2)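 Three-day growth assay of blood-stage parasites in erythrocytes (0.3% parasitemia, 2.5% hematocrit) at 37 C, 5% CO2, quantified by SYBR Green DNA staining after overnight detergent lysis.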
For orientation: qHTS replaces the single test concentration by a dilution series.

Another assay concerns TAB165. The description is as above. To be noted: P. falciparum in erythrocytes, SYBR Green DNA, 72 h; series mostly up to 28.7 µM. The essentials:
as §2

The next assay has as its system W2. The description is as above. The note with it: P. falciparum in erythrocytes, SYBR Green DNA, 72 h; series mostly up to 28.7 µM. The essentials:
as §2

Where “and” joins values, the source holds several entries; their conditions need not be identical. Equal values may be shown once. Records with an inconclusive call do not appear. Some compounds were tested as several samples or in several runs, with calls that do not always agree. Values without a mark were called inactive. Calls of active or inactive are those of the source. Calls come from the whole dose curve; as a rule, active = well fitted inhibition curve with a large enough effect; inconclusive = small, poorly fitted or top-dose-only effect; inactive = flat fitted curve, though single readings scatter.
Note: nearly all actives have a fitted effect of over 60% in size.

Take `COC(=O)C1=C(C)NC(C)=C(C(=O)OC(C)C)C1c1cccc2nonc12` (stereo not drawn): the max response in the assay on CRL-7250 was -24.3%; in the assay on HEK293, -10.7%; in the assay with HaCat [1], -5.13% and 3.88%; in the assay with KB-3-1, 5.12% and -6.21%; in the assay on NIH3T3, 1.63%.
`Nc1ncn([C@H]2C[C@H](O)[C@@H](CO)O2)c(=O)n1`: the max response with CRL-7250 is -5.93% and -8.36%; with KB-3-1, 9.32%; in the assay with NIH3T3 it was -24.2%. In the assay with HEK293, the Potency was 18.7 µM (active). For the same compound, the compound was classed as inactive in the assay with HaCat [1], with KB-3-1 and in the assay on HACAT [2].
Regarding `CC(C)C[C@H](NC(=O)[C@H](Cc1ccccc1)NC(=O)c1cnccn1)B(O)O`, the Potency in the assay on CRL-7250 is 59.6 nM (active) and 51.7 nM (active); in the assay with HEK293 it was 47.3 nM (active) and 41.1 nM (active); in the assay with HaCat [1], 188 nM (active); with KB-3-1, 58 nM (active) and 105 nM (active); with NIH3T3 it was 53.1 nM (active) and 11.6 nM (active).
In the case of `Cc1ccc(Nc2nccc(N(C)c3ccc4c(C)n(C)nc4c3)n2)cc1S(N)(=O)=O`, the Potency is 6.51 µM (active) with CRL-7250; 11.8 µM (active) in the assay with HEK293; 7.43 µM (active) and 7.31 µM (active) in the assay with NIH3T3. Further, the max response with HaCat [1] was -13.5% and -50.9%. The compound was classed as inactive with HaCat [1] and in the assay on HACAT [2].
Turning to `c1ccc2[nH]c(-c3cscn3)nc2c1`, the Potency result in the assay with TAB113, with TAB165 and in the assay with W2 was “inactive” throughout. Also, the max response in the assay with CRL-7250 was -2.24% and 4.16%; with HEK293, -22.6% and -4.05%; with HaCat [1], -3.12%; with KB-3-1, -14.9% and 2.26%; in the assay with NIH3T3, 2.11% and -9.05%. Besides, the compound was classed as inactive in the assay with HaCat [1] and with HACAT [2].
As to `c1cnc2cc3c(cc2n1)C1CNCC3C1`, the max response is -23.9% and -2.72% with CRL-7250; -2.74% and -10.4% with HEK293; 2.53% in the assay on HaCat [1]; 3.64% and -1.73% in the assay with KB-3-1; 4.61% in the assay on NIH3T3. The compound was called inactive with HaCat [1], in the assay with KB-3-1, with NIH3T3 and with HACAT [2].
`CN(C)CCCC1(c2ccc(F)cc2)OCc2cc(C#N)ccc21` (stereo not drawn): the max response in the assay on CRL-7250 is -4.07%; in the assay with HEK293, -24.9%; in the assay on HaCat [1], -6.25% and -3.5%; in the assay on KB-3-1, -8.3% and 1.59%; in the assay with NIH3T3, -3.81% and 4.08%.
Consider `Nc1ccc(S(N)(=O)=O)cc1`, for which the Potency result with TAB113, in the assay on TAB165 and with W2 was “inactive” each time. Also, the max response with CRL-7250 was -3.82% and 0.627%; in the assay with HEK293 it was 0.928% and -22.2%; in the assay with KB-3-1, 4.1% and 2.9%; in the assay with NIH3T3, -7.64%. Moreover, the outcome with HaCat [1], in the assay on NIH3T3 and with HACAT [2] was inactive.
Take `COCCCOc1ccnc(CS(=O)c2nc3ccccc3[nH]2)c1C` (stereo not drawn): the Potency entry in the assay with TAB113 was “inactive”. Further, in the assay with W2, the Potency was 1070 nM (active). Besides, the call in the assay on CRL-7250, in the assay on KB-3-1 and in the assay with NIH3T3 was inactive. Moreover, the max response was 1.81% in the assay with HEK293; -2% in the assay on HaCat [1]; -10% in the assay on KB-3-1; -12.1% and 2.17% in the assay with NIH3T3. In addition, the outcome in the assay with HaCat [1] and in the assay with HACAT [2] was “inactive; activator” throughout.
Consider `COc1cc2c(N3CCN(C(=O)Nc4ccc(OC(C)C)cc4)CC3)ncnc2cc1OCCCN1CCCCC1`, for which the max response in the assay on CRL-7250 is -25.9% and -20.4%; in the assay on HaCat [1] it was 3.85% and 0.506%; with KB-3-1, -30.9% and -5.38%; in the assay on NIH3T3, -26.1%. Moreover, in the assay with HEK293, the Potency is 18.7 µM (active).
On to `O=C(O)c1cccnc1Nc1cccc(C(F)(F)F)c1`, for which the Potency entry with TAB113, in the assay with TAB165 and in the assay with W2 was “inactive” throughout. Further, the max response with CRL-7250 was -6.42% and -10.2%; in the assay on HEK293, -4.95%; with HaCat [1], 1.64%; in the assay with NIH3T3, -31.9%. The compound was called inactive in the assay with HaCat [1], in the assay with NIH3T3 and in the assay on HACAT [2].
On to `Cc1cc(=O)c2c(O)c3c(O)cc(=O)c4c3c3c(cc(O)c1c23)C(C)(C)C=4O`, for which the Potency in the assay with TAB113 is 1580 nM (active); with TAB165 it was 1780 nM (active); in the assay on W2 it was 1350 nM (active); in the assay on CRL-7250, 3.66 µM (active) and 13.2 µM (active); with HEK293, 2.59 µM (active) and 3.72 µM (active); with HaCat [1], 1300 nM (active). The Potency in the assay with KB-3-1 is 11.6 µM (active) and 23.5 µM (active). In addition, the call in the assay with HaCat [1] and with HACAT [2] was inactive. In addition, the max response in the assay with NIH3T3 is -0.918%.
On to `CC1(C)NC(=O)N(c2ccc([N+](=O)[O-])c(C(F)(F)F)c2)C1=O`, for which the Potency entry in the assay with TAB113, in the assay on TAB165 and in the assay with W2 was “inactive” each time. Further, the max response is -12.3% with CRL-7250; -29% in the assay on HEK293; -0.412% in the assay on HaCat [1]; 2.37% and -24.9% with KB-3-1; -6.23% and -0.388% with NIH3T3. Besides, the compound was classed as inactive with HaCat [1] and with HACAT [2].
